The source made the active and inactive calls. How the calls were made is not given here.
Target: Estrogen receptor (Homo sapiens) (UniProt P03372)
Assay: ERalpha ligand binders by competition, primary screen, cell-based, Cos7 ERalpha-GFP, flow cytometry (AID 1211);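 further: 0% = DMSO vehicle wells and 100% = no E2-Alexa633 signal left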
Settings: fluorescent ligand competition, stronger effect = higher value

Sequence of Estrogen receptor (Homo sapiens) (P03372 whole entry, looked up): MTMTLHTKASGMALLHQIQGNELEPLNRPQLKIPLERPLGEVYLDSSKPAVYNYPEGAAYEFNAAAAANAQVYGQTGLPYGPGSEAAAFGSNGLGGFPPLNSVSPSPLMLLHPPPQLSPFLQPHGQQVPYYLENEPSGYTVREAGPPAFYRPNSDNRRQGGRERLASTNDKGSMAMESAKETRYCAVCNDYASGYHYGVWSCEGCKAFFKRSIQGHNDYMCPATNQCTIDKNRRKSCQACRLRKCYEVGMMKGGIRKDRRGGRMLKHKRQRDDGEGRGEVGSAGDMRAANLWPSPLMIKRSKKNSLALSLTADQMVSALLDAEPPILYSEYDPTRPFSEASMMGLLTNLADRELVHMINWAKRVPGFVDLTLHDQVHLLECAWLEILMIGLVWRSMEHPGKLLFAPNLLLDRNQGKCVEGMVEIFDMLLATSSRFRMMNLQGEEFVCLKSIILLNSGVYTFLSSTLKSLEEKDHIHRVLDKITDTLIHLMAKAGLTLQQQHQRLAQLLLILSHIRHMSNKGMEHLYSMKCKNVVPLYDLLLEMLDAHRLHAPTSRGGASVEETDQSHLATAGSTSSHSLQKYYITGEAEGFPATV

Row | SMILES | inhibition of ligand binding (at 10 µM) | inhibition of ligand binding (binding inhibition, at 0.1 µM)
1 | Cc1ccsc1/C=C(\C(=O)c1ccc(OC(C)C)cc1)c1nc2ccccc2o1 | 12% (inactive) | 40%
2 | O=C1C(c2ccnc3ccccc23)=C(O)c2ccccc21 | 26% (inactive) | 28%
3 | COc1nnc(-c2ccc(C(=O)N3C[C@@H]4C[C@H](C3)c3cccc(=O)n3C4)cc2)c2ccccc12 | 1% (inactive) | 6%
4 | O=C(Cc1cccs1)Nc1nnc(Cc2ccccc2)s1 | 33% (inactive) | 31%
5 | CCn1c(SCC(=O)Nc2cccc(F)c2)nnc1-c1cc2cc(Br)ccc2o1 | 26% (inactive) | 35%
6 | Nc1cc2sc(-c3ccc(C(=O)O)cc3)nc2cc1Cl | 24% (inactive) | 49%
7 | Nc1ccc(-c2cc(-c3ccc(N)cc3)nc(-c3ccccc3)n2)cc1 | 51% (inactive) | 12%
8 | Cc1cc(=O)[nH]c(SCC(=O)NCc2ccco2)n1 | 19% (inactive) | 8%
9 | CCN(c1ccccc1)S(=O)(=O)c1cc(C(=O)O)ccc1C | 7% (inactive) | 20%
10 | Oc1ccccc1N=Nc1nc(-c2ccccc2)c(-c2ccccc2)[nH]1 | 52% (inactive) | 27%
11 | CCOC(=O)C1CCCN(C(=O)c2ccc(CS(=O)(=O)c3ccc(C)cc3)o2)C1 (stereo not drawn) | 30% (inactive) | 6%
12 | CCOc1ccc(N=C2NC(=O)S/C2=C\c2ccc(OC)cc2)cc1 | 39% (inactive) | 26%
13 | Cc1cc(-c2nnc3sc(-c4ccc(Cl)cc4Cl)nn23)n[nH]1 | 27% (inactive) | 53%
14 | CC1(N2CCOCC2)CC2(O)C(=[N+]1[O-])CCc1nonc12 (stereo not drawn) | 34% (inactive) | 46%
15 | Cc1noc(C)c1S(=O)(=O)N(CC(=O)O)c1ccc2c(c1)OCO2 | 0% (inactive) | 3%
16 | COc1ccc(N2Cc3cccc(C(=O)N4CCN(C(=O)c5ccco5)CC4)c3C2=O)cc1 | 20% (inactive) | 38%
17 | CCOC(=O)c1c(/N=C/c2ccc(O)cc2O)sc2c1CCC2 | 58% (inactive) | 42%
18 | COC(=O)c1ccc(CC(=O)c2ccc(O)cc2O)o1 | 32% (inactive) | 9%
19 | Nc1ccc2nc(-c3ccc(Cl)cc3)[nH]c2c1 | 41% (inactive) | 30%
20 | O=C(Nc1ccc2c(c1)nc1n2CCSC1)c1ccco1 | 20% (inactive) | 42%

Row | SMILES | inhibition of ligand binding (at 10 µM) | inhibition of ligand binding (binding inhibition, at 0.1 µM)
21 | NC(=O)c1c(NC(=O)c2cccs2)sc2c1CCCCCC2 | 0% (inactive) | 22%
22 | CC(=O)c1ccc2c(c1)C1C=CCC1C(C(=O)O)N2 (stereo not drawn) | 42% (inactive) | 39%
23 | CCc1ccc2[nH]c(=O)c(C3C(C#N)=C(N)Oc4c3ccc3cccnc43)cc2c1 (stereo not drawn) | 30% (inactive) | 37%
24 | COc1ccc(NC(=O)c2ccco2)cc1N | 2% (inactive) | 3%
25 | CN=c1scc(C)n1/N=C/c1ccc(O)cc1O | 0% (inactive) | 3%
26 | COc1cccc2c1NC(C(=O)O)C1CC=CC21 (stereo not drawn) | 38% (inactive) | 9%
27 | Cc1cc2n(c1)CCn1c(C)ccc1-2 | 26% (inactive) | 53%
28 | Cc1cc(NC(=O)CSc2cn(CCNC(=O)c3ccc(Cl)cc3)c3ccccc23)no1 | 15% (inactive) | 37%
29 | COc1cc(CCC(=O)OCC(=O)Nc2ncc(Cl)cc2Cl)cc(OC)c1OC | 3% (inactive) | 27%
30 | Cc1nn2cc(-c3ccc(N)cc3)nc2s1 | 28% (inactive) | 53%
31 | CN(CC(=O)NC(=O)NCc1ccco1)Cc1nc2ccccc2c(=O)[nH]1 | 17% (inactive) | 64%
32 | O=C(CNc1ccccc1)N/N=C/c1cn(-c2ccccc2)nc1-c1ccccc1 | 28% (inactive) | 52%
33 | Cc1ccc(S(=O)(=O)Cc2ccc(C(=O)N3CCc4ccccc4C3)o2)cc1 | 54% (inactive) | 57%
34 | O=C(COC(=O)CC1CCCC1)Nc1cc2c(cc1Cl)C(=O)c1ccccc1C2=O | 37% (inactive) | 24%
35 | COc1ccc(C2Nc3ccccc3C(=O)N2c2ccc(C)cc2)cc1Cn1cc([N+](=O)[O-])cn1 (stereo not drawn) | 26% (inactive) | 7%
36 | CCCCn1c(=O)[nH]c2nc3cc(N)ccc3nc2c1=O | 4% (inactive) | 1%
37 | O=C(CCCn1c(=S)[nH]c2ccccc2c1=O)N1CCN(c2cccc(Cl)c2)CC1 | 55% (inactive) | 15%
38 | C/C=C(/C(=C/C)c1ccc(O)cc1)c1ccc(O)cc1 | 76% (active) | 87%
39 | O=C(Cn1c(=O)n(Cc2ccco2)c(=O)c2c3c(sc21)CCCCC3)Nc1ccccc1 | 51% (inactive) | 39%

From PubChem BioAssay AID1211 (NMMLSC, 2008)
